Experimental findings from the supplement of paper PMC10849652 are described below.

About 7,900 targets were measured; listed, in parts, are those with a hit and a random draw of the rest. About 0.6% of all pairs of compound and target were hits. A number with no mark means an inactive call.

UniProt Q5XKP0, sequence (Q5XKP0 whole entry, looked up): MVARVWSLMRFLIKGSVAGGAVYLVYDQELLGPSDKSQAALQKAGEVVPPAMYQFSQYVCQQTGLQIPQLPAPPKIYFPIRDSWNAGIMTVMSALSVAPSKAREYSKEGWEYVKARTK
UniProt Q9H9P8, sequence (Q9H9P8 whole entry, looked up): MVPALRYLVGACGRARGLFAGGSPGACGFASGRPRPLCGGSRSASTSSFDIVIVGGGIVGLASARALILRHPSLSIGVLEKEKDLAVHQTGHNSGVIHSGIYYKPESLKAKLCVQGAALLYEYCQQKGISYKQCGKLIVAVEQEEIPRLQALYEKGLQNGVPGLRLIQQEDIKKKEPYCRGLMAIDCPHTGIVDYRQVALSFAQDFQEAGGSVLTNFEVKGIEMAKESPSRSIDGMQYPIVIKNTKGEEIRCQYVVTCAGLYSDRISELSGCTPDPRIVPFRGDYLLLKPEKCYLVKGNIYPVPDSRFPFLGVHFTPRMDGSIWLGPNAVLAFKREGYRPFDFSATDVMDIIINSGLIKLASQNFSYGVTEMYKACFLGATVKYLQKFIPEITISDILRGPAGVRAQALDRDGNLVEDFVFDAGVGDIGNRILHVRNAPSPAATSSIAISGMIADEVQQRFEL
UniProt P14174, sequence (P14174 whole entry, looked up): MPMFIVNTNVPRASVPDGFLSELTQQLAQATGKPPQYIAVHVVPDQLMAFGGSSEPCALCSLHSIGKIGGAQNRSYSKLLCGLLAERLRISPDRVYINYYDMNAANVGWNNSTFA
UniProt Q07820, sequence (Q07820 whole entry, looked up): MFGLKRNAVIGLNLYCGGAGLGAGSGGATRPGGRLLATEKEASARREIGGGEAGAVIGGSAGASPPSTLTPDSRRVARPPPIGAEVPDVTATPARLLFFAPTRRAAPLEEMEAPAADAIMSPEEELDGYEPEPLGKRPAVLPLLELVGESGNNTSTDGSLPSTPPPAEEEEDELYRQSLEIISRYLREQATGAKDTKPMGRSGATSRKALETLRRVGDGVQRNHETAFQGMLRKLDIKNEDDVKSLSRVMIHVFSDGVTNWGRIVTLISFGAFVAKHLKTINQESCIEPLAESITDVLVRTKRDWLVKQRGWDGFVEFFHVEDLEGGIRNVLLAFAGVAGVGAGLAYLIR
UniProt Q14653, sequence (Q14653 whole entry, looked up): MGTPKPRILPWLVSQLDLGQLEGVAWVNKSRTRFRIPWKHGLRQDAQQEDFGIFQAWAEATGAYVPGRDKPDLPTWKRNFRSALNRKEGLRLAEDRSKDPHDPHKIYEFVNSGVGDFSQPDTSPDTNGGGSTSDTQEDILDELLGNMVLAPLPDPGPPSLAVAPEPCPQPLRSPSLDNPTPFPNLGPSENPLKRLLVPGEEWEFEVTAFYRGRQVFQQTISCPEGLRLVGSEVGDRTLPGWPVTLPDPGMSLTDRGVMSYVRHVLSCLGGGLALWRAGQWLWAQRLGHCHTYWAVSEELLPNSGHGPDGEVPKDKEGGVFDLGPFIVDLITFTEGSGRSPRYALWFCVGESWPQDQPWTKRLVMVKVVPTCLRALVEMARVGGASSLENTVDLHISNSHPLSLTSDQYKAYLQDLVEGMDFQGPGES
UniProt O43934, sequence (O43934 whole entry, looked up): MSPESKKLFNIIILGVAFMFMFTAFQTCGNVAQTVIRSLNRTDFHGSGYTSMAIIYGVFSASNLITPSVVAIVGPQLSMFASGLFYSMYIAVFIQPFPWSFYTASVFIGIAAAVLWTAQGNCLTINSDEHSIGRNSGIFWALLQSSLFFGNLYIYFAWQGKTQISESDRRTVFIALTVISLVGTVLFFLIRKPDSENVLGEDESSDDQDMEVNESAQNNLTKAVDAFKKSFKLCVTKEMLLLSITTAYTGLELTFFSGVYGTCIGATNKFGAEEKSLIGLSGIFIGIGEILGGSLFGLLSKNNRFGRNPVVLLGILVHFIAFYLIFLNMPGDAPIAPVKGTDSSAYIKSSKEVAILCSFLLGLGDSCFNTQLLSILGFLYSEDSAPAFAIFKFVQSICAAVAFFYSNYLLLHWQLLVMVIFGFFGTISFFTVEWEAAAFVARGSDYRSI
UniProt Q9NVC6, sequence (Q9NVC6 whole entry, looked up): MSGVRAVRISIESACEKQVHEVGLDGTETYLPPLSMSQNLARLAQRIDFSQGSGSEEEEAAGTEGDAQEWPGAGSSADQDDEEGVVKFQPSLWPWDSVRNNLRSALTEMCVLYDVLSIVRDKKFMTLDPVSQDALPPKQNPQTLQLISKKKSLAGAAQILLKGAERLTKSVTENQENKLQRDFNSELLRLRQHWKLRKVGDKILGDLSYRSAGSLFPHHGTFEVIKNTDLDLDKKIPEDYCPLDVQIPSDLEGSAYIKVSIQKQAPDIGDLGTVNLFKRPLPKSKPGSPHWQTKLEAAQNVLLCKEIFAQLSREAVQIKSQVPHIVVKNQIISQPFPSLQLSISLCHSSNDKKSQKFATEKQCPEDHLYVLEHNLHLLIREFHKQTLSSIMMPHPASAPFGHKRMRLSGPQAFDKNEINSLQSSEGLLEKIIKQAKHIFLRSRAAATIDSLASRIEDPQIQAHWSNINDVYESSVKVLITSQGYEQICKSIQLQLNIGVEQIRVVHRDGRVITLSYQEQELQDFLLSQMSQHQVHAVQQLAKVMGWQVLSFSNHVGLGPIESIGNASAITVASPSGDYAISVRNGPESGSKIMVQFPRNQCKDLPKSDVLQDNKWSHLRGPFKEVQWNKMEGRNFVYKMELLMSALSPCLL
UniProt A8MWY0, sequence (A8MWY0 whole entry, looked up): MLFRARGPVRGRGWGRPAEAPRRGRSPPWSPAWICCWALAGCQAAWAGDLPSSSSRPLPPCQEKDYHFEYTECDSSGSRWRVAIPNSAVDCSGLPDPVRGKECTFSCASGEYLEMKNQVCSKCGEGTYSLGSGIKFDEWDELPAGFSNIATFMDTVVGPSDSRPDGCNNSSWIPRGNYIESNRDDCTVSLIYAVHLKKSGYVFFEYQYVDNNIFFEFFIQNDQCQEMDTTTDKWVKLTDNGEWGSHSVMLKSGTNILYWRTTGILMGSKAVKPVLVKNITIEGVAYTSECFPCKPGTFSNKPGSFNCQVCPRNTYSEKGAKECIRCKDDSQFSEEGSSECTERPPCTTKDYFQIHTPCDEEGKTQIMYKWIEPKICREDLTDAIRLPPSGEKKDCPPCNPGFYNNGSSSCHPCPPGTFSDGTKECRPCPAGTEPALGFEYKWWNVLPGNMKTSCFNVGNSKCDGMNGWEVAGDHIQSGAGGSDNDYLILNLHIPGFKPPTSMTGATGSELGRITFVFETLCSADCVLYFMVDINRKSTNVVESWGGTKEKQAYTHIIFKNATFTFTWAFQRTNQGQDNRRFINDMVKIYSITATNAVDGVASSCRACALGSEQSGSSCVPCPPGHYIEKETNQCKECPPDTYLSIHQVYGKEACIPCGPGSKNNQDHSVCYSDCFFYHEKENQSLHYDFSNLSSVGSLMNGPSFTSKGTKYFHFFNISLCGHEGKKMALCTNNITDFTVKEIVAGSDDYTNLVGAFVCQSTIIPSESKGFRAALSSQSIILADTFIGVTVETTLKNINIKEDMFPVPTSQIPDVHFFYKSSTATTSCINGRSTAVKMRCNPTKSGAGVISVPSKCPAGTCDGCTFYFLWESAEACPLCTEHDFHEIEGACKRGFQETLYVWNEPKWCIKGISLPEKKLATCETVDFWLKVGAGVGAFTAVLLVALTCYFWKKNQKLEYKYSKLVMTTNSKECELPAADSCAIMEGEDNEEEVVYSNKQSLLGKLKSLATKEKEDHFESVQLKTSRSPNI
UniProt Q9UBF1, sequence (Q9UBF1 whole entry, looked up): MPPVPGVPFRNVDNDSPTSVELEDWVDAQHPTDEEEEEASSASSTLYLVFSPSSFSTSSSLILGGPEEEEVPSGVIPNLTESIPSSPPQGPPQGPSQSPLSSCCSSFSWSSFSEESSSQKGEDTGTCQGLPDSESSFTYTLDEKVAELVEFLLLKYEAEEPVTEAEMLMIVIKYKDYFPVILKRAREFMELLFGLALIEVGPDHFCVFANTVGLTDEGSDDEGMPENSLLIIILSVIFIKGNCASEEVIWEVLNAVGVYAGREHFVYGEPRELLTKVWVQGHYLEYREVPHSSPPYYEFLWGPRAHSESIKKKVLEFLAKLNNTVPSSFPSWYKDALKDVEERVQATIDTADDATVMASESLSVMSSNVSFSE
UniProt P27448, sequence (P27448 whole entry, looked up): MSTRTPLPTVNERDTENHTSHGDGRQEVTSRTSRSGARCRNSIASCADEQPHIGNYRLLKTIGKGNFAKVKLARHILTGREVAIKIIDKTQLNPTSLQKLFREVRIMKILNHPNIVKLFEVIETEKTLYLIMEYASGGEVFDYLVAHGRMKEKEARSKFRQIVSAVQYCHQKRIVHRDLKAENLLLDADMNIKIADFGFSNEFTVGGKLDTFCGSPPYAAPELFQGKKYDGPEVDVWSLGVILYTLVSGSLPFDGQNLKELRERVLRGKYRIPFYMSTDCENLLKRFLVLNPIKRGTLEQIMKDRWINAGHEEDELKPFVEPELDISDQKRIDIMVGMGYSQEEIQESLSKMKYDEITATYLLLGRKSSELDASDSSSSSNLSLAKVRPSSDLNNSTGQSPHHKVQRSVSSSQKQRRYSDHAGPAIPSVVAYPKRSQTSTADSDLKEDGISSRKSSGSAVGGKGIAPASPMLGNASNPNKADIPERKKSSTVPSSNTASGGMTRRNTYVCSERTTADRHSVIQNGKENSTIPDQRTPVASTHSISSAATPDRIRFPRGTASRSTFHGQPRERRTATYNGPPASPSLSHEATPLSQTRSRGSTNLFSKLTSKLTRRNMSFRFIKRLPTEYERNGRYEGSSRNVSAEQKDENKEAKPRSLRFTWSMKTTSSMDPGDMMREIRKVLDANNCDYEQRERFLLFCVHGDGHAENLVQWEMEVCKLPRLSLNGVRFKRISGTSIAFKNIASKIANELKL
UniProt P49006, sequence (P49006 whole entry, looked up): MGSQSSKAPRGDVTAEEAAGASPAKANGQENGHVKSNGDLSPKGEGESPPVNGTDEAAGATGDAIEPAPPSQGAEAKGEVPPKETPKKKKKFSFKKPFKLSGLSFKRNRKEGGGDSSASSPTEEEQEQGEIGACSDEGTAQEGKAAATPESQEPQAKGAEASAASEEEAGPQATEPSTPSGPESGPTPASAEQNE

Compound in one experiment: NC1(c2ccc(-c3nc4ccn5c(=O)[nH]nc5c4cc3-c3ccccc3)cc2)CCC1
Put plainly: log2 fold change, soluble protein after heating vs DMSO (PISA); higher = thermal stabilisation; K562 cells, 10 uM, 30 min; active = over 0.2 and 3.5 SD of the protein, either way, in both replicates (recomputed). In outline: (§1)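 Soluble protein was defined as the supernatant after 21,000xg for 90 min. It came from K562 cells at 2×10^6 cells/mL given 10 μM compound for 30 min, heated in aliquots for 3 min across 48°C-58°C, pooled, and extracted in PBS with 0.5% NP-40 at 4°C, and was quantified by TMTpro 16plex LC-MS/MS with equalised channel sums. Thermal stability against control samples, from duplicates, is reported as log2 fold change.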
As to LMNA (UniProt P02545), the log2 fold change was 0.024.

As for MAP4 (UniProt E7EVA0), the log2 fold change was 0.144.

For the target LMBRD1 (UniProt Q9NUN5), the log2 fold change is -0.243.

MFSD11 (UniProt O43934): the log2 fold change was -0.202.

With KLHL18 (UniProt O94889), the log2 fold change was -0.145.

In the case of L2HGDH (UniProt Q9H9P8), the log2 fold change was -0.145.

Take INPP1 (UniProt P49441): the log2 fold change is -0.108.

For MAPKAPK2 (UniProt P49137), the log2 fold change was -0.14.

On to LRRFIP1 (UniProt Q32MZ4), for which the log2 fold change is 0.056.

LTN1 isoform 3 (UniProt O94822): the log2 fold change was -0.125.

On to MARK3 (UniProt P27448), for which the log2 fold change was -0.006.

As to MICOS13 (UniProt Q5XKP0), the log2 fold change is -0.119.

In the case of MAP1LC3B2 (UniProt A6NCE7), the log2 fold change was -0.128.

On to MFSD1 isoform 6 (UniProt Q9H3U5), for which the log2 fold change was -0.308 (active).

Turning to KPNA6 (UniProt O60684), the log2 fold change is -0.06.

Take LPIN1 isoform 7 (UniProt Q14693): the log2 fold change was -0.039.

Consider LAMP2 (UniProt P13473), for which the log2 fold change was -0.122.

Regarding MCCC2 (UniProt Q9HCC0), the log2 fold change is 0.036.

Consider MED17 (UniProt Q9NVC6), for which the log2 fold change is 0.049.

As to IPO9 (UniProt Q96P70), the log2 fold change was -0.07.

In the case of KCTD2 (UniProt Q14681), the log2 fold change is 0.032.

For the target MCL1 (UniProt Q07820), the log2 fold change was -0.093.

Consider ILK (UniProt Q13418), for which the log2 fold change is -0.07.

For the target IMMT isoform 2 (UniProt Q16891), the log2 fold change is -0.044.

Turning to KTN1 (UniProt Q86UP2), the log2 fold change is 0.035.

For MAGEC2 (UniProt Q9UBF1), the log2 fold change was -0.021.

IKZF1 (UniProt Q13422): the log2 fold change is 0.21.

For MAPKAPK5 (UniProt Q8IW41), the log2 fold change was -0.051.

Turning to IWS1 (UniProt Q96ST2), the log2 fold change was -0.028.

For the target MIER1 isoform 12 (UniProt Q8N108), the log2 fold change was -0.074.

For KIAA1324L (UniProt A8MWY0), the log2 fold change was -0.138.

As for MIEF1 (UniProt Q9NQG6), the log2 fold change is -0.215.

Take KPNA1 (UniProt P52294): the log2 fold change is -0.047.

Consider MARCKSL1 (UniProt P49006), for which the log2 fold change is -0.01.

In the case of MIF (UniProt P14174), the log2 fold change is 0.103.

With IRF3 (UniProt Q14653), the log2 fold change is -0.021.

In the case of MAST4 (UniProt O15021), the log2 fold change was -0.298.

Regarding ME2 (UniProt P23368), the log2 fold change is 0.07.

Compound in the next experiment: NCC(=O)Nc1ccc(-n2nc(C(F)(F)F)cc2-c2ccc3c(ccc4ccccc43)c2)cc1
Described as above. Put shortly:
as §1
On to LMNA (UniProt P02545), for which the log2 fold change was 0.047.

Turning to MAP4 (UniProt E7EVA0), the log2 fold change was 0.105.

LMBRD1 (UniProt Q9NUN5): the log2 fold change was -0.162.

For the target MFSD11 (UniProt O43934), the log2 fold change is 0.002.

Take KLHL18 (UniProt O94889): the log2 fold change was -0.123.

On to L2HGDH (UniProt Q9H9P8), for which the log2 fold change is 0.007.

For the target INPP1 (UniProt P49441), the log2 fold change is -0.036.

MAPKAPK2 (UniProt P49137): the log2 fold change was 0.034.

Take LRRFIP1 (UniProt Q32MZ4): the log2 fold change is 0.024.

With LTN1 isoform 3 (UniProt O94822), the log2 fold change is -0.09.

On to MARK3 (UniProt P27448), for which the log2 fold change was -0.113.

Take MICOS13 (UniProt Q5XKP0): the log2 fold change is 0.029.

With MAP1LC3B2 (UniProt A6NCE7), the log2 fold change was -0.085.

With MFSD1 isoform 6 (UniProt Q9H3U5), the log2 fold change was -0.098.

For the target KPNA6 (UniProt O60684), the log2 fold change was -0.002.

Take LPIN1 isoform 7 (UniProt Q14693): the log2 fold change was -0.03.

As to LAMP2 (UniProt P13473), the log2 fold change is 0.055.

For the target MCCC2 (UniProt Q9HCC0), the log2 fold change is 0.06.

Turning to MED17 (UniProt Q9NVC6), the log2 fold change was -0.034.

Consider IPO9 (UniProt Q96P70), for which the log2 fold change was 0.003.

With KCTD2 (UniProt Q14681), the log2 fold change was -0.119.

As for MCL1 (UniProt Q07820), the log2 fold change is -0.039.

In the case of ILK (UniProt Q13418), the log2 fold change is -0.095.

Consider IMMT isoform 2 (UniProt Q16891), for which the log2 fold change is -0.066.

As to KTN1 (UniProt Q86UP2), the log2 fold change is -0.038.

With MAGEC2 (UniProt Q9UBF1), the log2 fold change was -0.004.

As to IKZF1 (UniProt Q13422), the log2 fold change is -0.03.

For MAPKAPK5 (UniProt Q8IW41), the log2 fold change is -0.009.

With IWS1 (UniProt Q96ST2), the log2 fold change is -0.171.

With MIER1 isoform 12 (UniProt Q8N108), the log2 fold change is -0.025.

Turning to KIAA1324L (UniProt A8MWY0), the log2 fold change is 0.009.

Take MIEF1 (UniProt Q9NQG6): the log2 fold change is -0.034.

Consider KPNA1 (UniProt P52294), for which the log2 fold change is -0.058.

For MARCKSL1 (UniProt P49006), the log2 fold change is 0.002.

With MIF (UniProt P14174), the log2 fold change is 0.048.

Turning to IRF3 (UniProt Q14653), the log2 fold change was -0.022.

For the target MAST4 (UniProt O15021), the log2 fold change was -0.115.

On to ME2 (UniProt P23368), for which the log2 fold change was -0.033.
